Assay outcomes (PubChem)
ClpP mod = qHTS Assay for Activators of ClpP; ATP-dependent Clp protease proteolytic subunit (Bacillus subtilis (strain 168)), P80244; purified B. subtilis ClpP, FRET peptide cleavage, 20 min; Potency, µM (highest dose often 57.5 µM), inactives show top-dose activity change, negative = active; 340,000 compounds, 1.9% hits; active means well fitted falling curve with a large enough effect; inconclusive means small, poorly fitted or top-dose-only effect; inactive means no such curve, though single readings can be large or run the other way; further: the source files actives as falling curves though it sought activators and does not explain the sign; nearly all actives have a fitted effect of over 65% in size
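Buffer: 100 mM Tris/HCl pH8, 100 mM KCl, 0.05% low protease BSA, 2.5% glycerol, 0.01% Tween-20. ClpP 10 microg/mL final; 20 min RT; delta FRET normalized to ADEP and DMSO controls.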
VP16 counter = Gal4-VP16 reporter inhibition counter-screen | Drosophila S2 Gal4-VP16 UAS-luciferase, luminescence, 20 h | Potency, µM (top dose mostly 53.6 µM), inactives show at the highest dose activity, negative = inhibition, usual class: inhibitors | 310,000 compounds, 3.5% hits | AID 2546;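 further: Gal4-VP16 expression switched on by copper sulfate through the metallothionein promoter; on the % scale 0 is the no-effect control and ±100 the full control effect; nearly all actives have a fitted effect of over 50% in size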
PINK1 expr mod = PINK1 expression modulation; PINK1 immunofluorescence, high-content cytometry, 24 h; Potency, µM (series often up to 76.6 µM), inactives show top-dose activation (PINK1 increase), usual class: activators; 410,000 compounds, 0.2% hits; AID 624263; active means well fitted activation curve with a large enough effect; inconclusive means small, poorly fitted or top-dose-only effect; cell line not stated here; further: % of control where 0% means no effect; nearly all actives have a fitted effect of over 65% in size
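Measures PINK1 amount and localization on or inside mitochondria by immunofluorescence. Stable cells get compounds at 5 concentrations for 24 hours before fixation and staining; CCCP controls included.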
RORgamma inh = blocks mouse ROR gamma transcriptional activity | 310,000 compounds, 5.4% hits | Drosophila S2 Gal4-RORgamma UAS-luciferase reporter, 20 h | Potency, µM (highest dose often 53.6 µM), for inactives: top-dose activity change, negative = inhibition, hits mostly inhibitors; further: on the % scale 0 is the no-effect control and ±100 the full control effect; nearly all actives have a fitted effect of over 60% in size
Target sequence (P51450 whole entry, looked up, the tested form may be a part): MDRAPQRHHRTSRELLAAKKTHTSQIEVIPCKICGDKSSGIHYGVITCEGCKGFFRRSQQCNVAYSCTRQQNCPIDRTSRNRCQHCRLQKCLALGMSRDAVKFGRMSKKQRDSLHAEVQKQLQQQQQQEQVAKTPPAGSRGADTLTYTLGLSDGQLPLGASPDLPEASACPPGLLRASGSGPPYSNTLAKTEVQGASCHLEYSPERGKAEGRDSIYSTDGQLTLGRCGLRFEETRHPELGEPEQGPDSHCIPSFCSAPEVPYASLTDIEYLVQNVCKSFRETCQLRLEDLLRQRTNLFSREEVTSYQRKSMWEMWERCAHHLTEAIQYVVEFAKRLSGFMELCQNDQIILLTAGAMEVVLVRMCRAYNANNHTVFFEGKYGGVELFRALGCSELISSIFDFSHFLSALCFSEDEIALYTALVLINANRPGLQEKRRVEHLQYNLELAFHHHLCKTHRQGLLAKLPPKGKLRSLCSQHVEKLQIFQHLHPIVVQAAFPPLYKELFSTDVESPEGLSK
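Luciferase reporter read in Schneider cells carrying Gal4-RORγ (mouse) and UAS-Photinus luciferase; cells given compound 1 h before 700 uM copper sulfate induction, then incubated 20 h at ambient temperature.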
Epigenetic reg = epigenetic control regulation, reporter derepression; murine LDR cells, GFP reporter derepression, 30 h; Potency, µM (doses to about 53.9 µM), without a hit: at the highest dose GFP activation, actives largely listed as activators; 280,000 compounds, 0.2% hits; further: % of control where 0% means no effect; nearly all actives have a fitted effect of over 60% in size
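Murine LDR cells bearing a silenced CMV-driven GFP reporter were exposed to compound for 30 h at 37 C. After PBS washes, GFP-positive cells (20-120 um objects) counted by laser-scanning microplate cytometry.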
Sfp PPTase inh = Sfp phosphopantetheinyl transferase inhibition. 310,000 compounds, 3.5% hits. Biochemical Sfp PPTase activity, qHTS. Potency, µM, for the others: largest response in the series, negative = inhibition, hits mostly inhibitors. Q9F4F7;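 further: the enzyme is Sfp with the accession as filed and its product quenches rhodamine fluorescence; 0% = enzyme reaction without inhibitor and -100% = no enzyme wells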
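Compounds were incubated with enzyme (final 15 nM) for 15 min at room temperature before substrate addition started the reaction. Fluorescence at 525 nm excitation, 598 nm emission was recorded immediately and after 30 minutes.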
Starred values were filed as active, the others as inactive; ? = inconclusive; / = not tested or not shown; ! = a repeat was not active; [ ] = another dose, or the depositor's remark. Only some compounds are listed: those with a hit (about 8.1% of all), similar ones and a draw of the others. Unless noted, the call rests on the fitted dose curve; in most records, active means well fitted curve in the direction sought with a large enough effect; inconclusive means small, poorly fitted or top-dose-only effect, or another doubt; inactive means no such curve, though single readings can be large; an effect the other way counts as inactive or inconclusive. Potency means the concentration at half of the fitted maximal effect.

SMILES	ClpP mod	VP16 counter	PINK1 expr mod	RORgamma inh	Epigenetic reg	Sfp PPTase inh
O=C(NC(=S)N1CCN(c2nc(-c3ccccc3)cs2)CC1)c1cccnc1	-3.4%	0.0079µM*	4.1%	0.112µM*	1.0%	9.9%
CCOc1ccc(C(=O)NC(=S)Nc2ccc(N3CCCCC3)cc2)cc1[N+](=O)[O-]	2.0%	3.98µM*	?	3.16µM*	0.0%	20µM*
COc1ccc(/C(C)=N/NC(=O)c2ccncc2)cc1	-0.3%	-8.3%	-0.3%	-17.7%	/	12.4%
CCOC(=O)c1ccccc1NC(=O)c1sc2ncn(Cc3cccc(F)c3)c(=O)c2c1C	-3.4%	/	-0.2%	/	-1.1%	/
O=C(O)c1cc(N=Nc2ccc(-c3ccc(N=Nc4ccc(O)c(C(=O)O)c4)cc3)cc2)ccc1O	/	-6.8%	/	7.0%	/	?
O=C(Cn1nc(-c2ccco2)ccc1=O)Nc1cc(C(F)(F)F)ccc1Cl	-26.0%	-1.9%	0.1%	17.4%	/	-8.4%
COC(=O)N/N=C(\C)c1ccco1	/	-14.7%	0.9%	-33.8%	-1.4%	17.7%
CNC(=O)C1CCC(Cn2c(=O)c3sccc3n(CC(=O)Nc3cc(F)ccc3F)c2=O)CC1 (stereo unspecified)	-0.7%	/	-1.0%	/	0.0%	/
CCC[C@H]1COCCS(=O)(=O)N1Cc1ccc(F)cc1	-0.1%	/	/	/	/	/
CC1=NN(C(N)=S)C(=O)C1N=Nc1c(Br)cc(Br)cc1Br (stereo unspecified)	/	1.26µM*	0.3%	1.41µM*	/	-16.6%
O=C(O)c1ccc(COc2ccc3c4c(c(=O)oc3c2)CCC4)o1	2.51µM*	-12.1%	-0.5%	-22.3%	0.0%	-18.9%
COc1cc(/C=C/C(=O)CC(=O)/C=C/c2ccc(O)c(OC)c2)ccc1O	-0.6%	15.8µM*	?	11.2µM*	?	44.7µM*!
N#Cc1cc(-c2ccccc2)cn(Cc2c(Cl)cccc2Cl)c1=O	28.2µM*	-4.2%	2.0%[38.3 µM]	-15.0%	-3.0%	3.9%
O=C(CSc1ccc(-c2ccc(-n3cccn3)cc2)nn1)Nc1ccccc1F	15.8µM*	/	6.8%	/	/	/
O=S(=O)(c1ccc(-c2csc(Nc3ccc(F)cc3)n2)cc1)N1CCCC1	20µM*	1.1%	6.7%	?	-0.4%	-43.2%
CCOC(=O)c1c(N)n(-c2ccc(Cl)c(Cl)c2)c2nc3ccccc3nc12	?	/	-5.2%	/	-1.3%	/
O=C(NC(=S)N1CCCCC1c1cccnc1)c1ccc(Br)cc1 (stereo unspecified)	-1.1%	1.26µM*	0.7%	0.501µM*	/	-25.0%
c1ccc(-c2ccccc2OCCOCCN2CCNCC2)cc1	/	-1.7%	0.9%	-5.1%	-1.1%	20µM*
COc1ccc(CC(=O)N2CCN(c3ccc(C4=NNC(=O)CC4C)cc3)CC2)cc1 (stereo unspecified)	28.2µM*	-7.8%	0.0%	43.8%	0.1%	16.2%
COc1cc(/C=C(\C#N)C(N)=O)ccc1OCc1c(C)no[n+]1[O-]	-3.7%	5.6%	1.2%	22.2%	3.3%	8.9%
COC(=O)C1(C(=O)OC)CC(CO)C(=O)[C@H]1c1ccccc1 (stereo partly specified)	/	-23.3%	/	10.8%	-1.1%	-12.7%
COc1ccc(C(=O)CC(=O)C(=O)Nc2cccc([N+](=O)[O-])c2C)cc1	/	?	8.0%	10µM*	/	-4.4%
COc1ccc(C2NC(C(=O)O)Cc3c2[nH]c2ccccc32)cc1OC (stereo unspecified)	-13.8%	-4.4%	-0.7%	-0.1%	-1.0%	-14.7%
COc1ccc(C)cc1Nc1n[n+](-c2ccccc2)c(-c2ccc(NC(C)=O)cc2)s1	1.5%	-4.7%	0.0%	-4.2%	/	?
